# Test results taken from PubChem BioAssay AID720553 (National Center for Advancing Translational Sciences (NCATS), 2013).
# The whole screen tested about 340,000 compounds, of which about 3,300 (0.97%) were called active. What follows is part of a selection rich in actives, with near analogues and random picks from the rest. Unmarked numbers belong to inactive results.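 The calls were made as follows: active = maximum activity change below -70%; inconclusive = maximum activity change from -70% to -50%; inactive = maximum activity change above -50%.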
# Tested on: Potassium voltage-gated channel subfamily H member 2, brain isoform KCNH2 3.1 (human)
# Experiment: qHTS for Inhibitors of KCHN2 3.1: Mutant qHTS
# Conditions: U2OS KCNH2 3.1, thallium flux FluxOr; active compounds read low
# How it was run: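 Steps: virus added to U2OS suspension (4 h, RT, dark); medium with 10% FBS added, cells plated, 37 C overnight; FluxOr/Red40 loading buffer 45 min RT; stimulation buffer, 2 min kinetic read; rate constant normalized.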
# % is scaled to controls: 0 for no effect and ±100 for the full control effect.
row,SMILES,activity change
1,Cc1ccc(NC(=O)c2ccco2)cc1,4.6%
2,COc1ncnc2c1ncn2CCCNCCN1CCOCC1,7.59%
3,CCc1noc(C)c1C(=O)OCC(=O)c1ccc(NC(=O)CC(C)C)cc1,7.88%
4,Cn1c(CNC(=O)c2ccccc2F)nnc1SCc1ccc(F)cc1,18.4%
5,COc1ccc(CCNC(=O)COC(=O)C2CC2C)cc1 (centres undefined),5.06%
6,CC1(c2cccc(Br)c2)NC(=O)N(CC(=O)NCCC2=CCCCC2)C1=O (centres undefined),-2.93%
7,COc1cc2ccc(C(C)=O)c(O)c2cc1OC,5.97%
8,Cc1ccc(C(=O)NNc2ncnc3ccccc23)cc1,-135% (active)
9,CCOC(=O)C1(CCOc2ccccc2)CCN(Cc2cc(OC)cc(OC)c2)CC1,-108% (active)
10,N#CCCC(C#N)(c1cccnc1)N1CCOCC1 (centres undefined),7.47%
11,O=S(=O)(c1cccs1)N1CCc2ccccc2C1,6.27%
12,O=C(COC(=O)c1cccc(Cl)c1)Nc1ccc2[nH]c(=O)[nH]c2c1,-16.7%
13,C[C@H]1CN([C@@H](C)CO)C(=O)c2cc(-c3cccc(F)c3)cnc2O[C@@H]1CN(C)S(C)(=O)=O,8.27%
14,O=C(c1ccc(OC2CCN(Cc3ccccn3)CC2)cc1)N1CCCCCC1,10%
15,CC(C)c1cc(C(=O)NC2CCCCCC2)c2ccccc2n1,2.17%
16,CC1(C)NC(=O)N(CC(=O)Nc2ccc(-c3ccccc3)cc2)C1=O,-11%
17,CNC(=O)C1CCN(S(=O)(=O)c2c(C)noc2/C=C/c2cccc(C)c2)CC1,-0.856%
18,COc1ccc([C@H]2N[C@]3(CCCN(Cc4ccco4)C3=O)[C@H]3C(=O)N(C)C(=O)[C@@H]23)cc1,-5.99%
19,O=C(CCc1ccccc1)Nc1ccnn1C1CCN(Cc2ccc(OCCO)cc2)CC1,-97.2% (active)
20,O=S(=O)(c1cccs1)N1CCN(CCOc2ccccc2)CC1,-99.6% (active)
21,O=C(CCN1C(=O)c2ccccc2C1=O)Nc1cccc(F)c1,3.35%
22,O=C(Cc1cccs1)Nc1nnc(C2CC2)s1,-217% (active)

row,SMILES,activity change
1,CC(C)NC(=O)Nc1ccc2c(c1)C(=O)N([C@H](C)CO)C[C@H](C)[C@@H](CN(C)Cc1ccc(C(F)(F)F)cc1)OCCCC[C@@H](C)O2,-29.9%
2,CNC(=O)/C(=C\C=C\c1ccccc1)NC(=O)c1ccc([N+](=O)[O-])cc1,-78.9% (active)
3,CN1CCn2cnc(C(=O)NCC(=O)OC(C)(C)C)c2C1=O,8.04%
4,CCOC(=O)CSc1nc2c(c(=O)n(Cc3ccccc3Cl)c(=O)n2C)n1C,-10.8%
5,COc1ccc(C2C(C#N)=C(N)Oc3n[nH]c(C)c32)cc1CN1CCN(c2ccc(F)cc2)CC1 (centres undefined),-93.4% (active)
6,CCn1ccnc1CN(C)Cc1nc(-c2ccc3c(c2)OCO3)no1,-1.19%
7,C[C@H]1Cn2cnc(C(=O)N[C@H](C)c3ccccc3)c2C(=O)N1,-8.17%
8,Cc1ccc(-c2ccc(CN3C(C(C)C)C(=O)N(Cc4cn(CCC5OCCCO5)nn4)CCS3(=O)=O)cc2)cc1 (centres undefined),-5.44%
9,CCOC(=O)c1c(S(=O)(=O)Nc2ccc(CN3CCC(C)CC3)cc2)c(C)n(C)c1C,-4.58%
10,CC(C)CC1C(=O)N(Cc2cn(CC3CCCCC3)nn2)CCS(=O)(=O)N1Cc1ccc(-c2ccc(Cl)cc2)cc1 (centres undefined),4.02%
11,COc1cccc(C(=O)N2CCCC(CCC(=O)NCc3ccc(F)c(F)c3)C2)c1 (centres undefined),-33.7%
12,N=c1n(Cc2ccc(Cl)cc2)c2ccccc2n1CC(O)c1ccco1 (centres undefined),-89.6% (active)
13,CCn1c(CN2C(=O)CSc3ccccc32)n[nH]c1=S,-86.9% (active)
14,CCOc1ccc(NC(=O)N2CCN(CC)CC2)cc1,10.1%
15,N#Cc1ccc(C2=CC(=O)C[C@H](c3ccc(Cl)cc3)C2)cc1,-83.2% (active)
16,COC(=O)c1ccc(N2CCOCC2)c(NC(=O)c2ccc(Br)o2)c1,-2.48%
17,COc1ccc(Nc2nc(-c3ccccc3)cs2)cc1,-83.5% (active)
18,O=C(O)c1ccc(F)c(S(=O)(=O)Nc2ccccc2)c1,-0.905%
19,Cc1ccc(C(=O)NNC(=O)c2cc3cc4ccccc4nc3s2)cc1,-14.6%
20,Cc1cccc(C(=O)OCC(=O)Nc2sccc2C(N)=O)c1C,0.26%
21,COCC(=O)N(C)C[C@H]1Oc2cc(Br)ccc2S(=O)(=O)N([C@H](C)CO)C[C@H]1C,-6.83%
22,O=C(NCCN1CCOCC1)/C(=C/c1ccc(F)cc1)NC(=O)c1ccccc1,-9.2%

row,SMILES,activity change
1,COc1ccc(NC(=O)N(C)C[C@H]2Oc3ncc(C#C[C@@H](C)O)cc3C(=O)N([C@H](C)CO)C[C@H]2C)cc1,-1.97%
2,CC1C(=O)N(Cc2cn(CC3CCCCC3)nn2)CCS(=O)(=O)N1Cc1ccc(-c2cccc(N(C)C)c2)cc1 (centres undefined),-6.27%
3,Cc1ccc(S(=O)(=O)N(C)C)cc1NC(=O)/C=C/c1cccs1,-14.2%
4,COc1ccccc1NC(=O)C(CC(=O)O)Cc1cc(C)cc(C)c1 (centres undefined),12.9%
5,CCOC(=O)N1CCN(Cc2nc3cc(NC(C)=O)ccc3n2C)CC1,8.13%
6,O=C(Nc1ccc(S(=O)(=O)N2CCCCCC2)cc1)c1c(F)cccc1F,-17.5%
7,O=C(C[C@H]1C[C@@H]2c3cc(NC(=O)C4CCC4)ccc3O[C@@H]2[C@H](CO)O1)NC1CCCCC1,-25.5%
8,Cc1cc(C)c2c(=O)n3c(nc2c1)C(CC(C)C)NC(=O)c1cc2ccccc2cc1-3 (centres undefined),-30.6%
9,CC(OC(=O)c1cccnc1Cl)C(=O)NC1CCCCC1 (centres undefined),22.3%
10,Cc1ccc(C(=O)N/C(=C/C=C/c2ccccc2)C(=O)NCc2ccco2)cc1,-38.2%
11,COc1ccc(-c2ccc3[nH]c4c(c3c2)CCN2C[C@H]3[C@H](C)ON(C)[C@H]3C[C@@H]42)cc1,-3.51%
12,O=[N+]([O-])c1ccc(N2CCN(CC(O)COc3ccccc3)CC2)cc1 (centres undefined),-90.3% (active)
13,CCOC(=O)C1CCCN(S(=O)(=O)c2ccc(-n3cnnn3)c(C)c2)C1 (centres undefined),10.1%
14,O=C(Nc1ccncc1)c1ccccc1[N+](=O)[O-],8.15%
15,Cc1ccc(C(=O)OCC(=O)NC2CCCCCCC2)cc1C,8.83%
16,CC(C)N1C(=O)N(c2ccccc2)C(C)(O)CC1(C)C (centres undefined),-71.4% (active)
17,COc1ccc(CCNC(=O)COC(=O)C2CCCCC2)cc1,8.75%
18,COc1ccc(NC(=O)CCCOc2ccc(C(C)=O)cc2)cc1S(=O)(=O)N1CCCCC1,6.94%
19,C[C@@H]1CN([C@@H](C)CO)C(=O)c2c(c3ccccc3n2C)-c2ccccc2CO[C@H]1CN(C)C(=O)C1CC1,14.8%
20,COc1cccc(OCC(=O)NCCS(=O)(=O)N2CCN(c3ccccc3)CC2)c1,-1.4%
